Records with an inconclusive call do not appear. A call without a number means that no potency is given here. Active and inactive are the calls of the source. The call rests on the fitted dose curve; in most records, active means well fitted inhibition curve with a large enough effect in the signal ratio in the repeat runs (not every such curve was filed as active); inconclusive means weak or mixed curves, or effect the other way; inactive means no such curve, though single readings can be large or run the other way; the % refers to the signal ratio.

Sequence of Vitamin D3 receptor (Homo sapiens) (P11473 whole entry, looked up): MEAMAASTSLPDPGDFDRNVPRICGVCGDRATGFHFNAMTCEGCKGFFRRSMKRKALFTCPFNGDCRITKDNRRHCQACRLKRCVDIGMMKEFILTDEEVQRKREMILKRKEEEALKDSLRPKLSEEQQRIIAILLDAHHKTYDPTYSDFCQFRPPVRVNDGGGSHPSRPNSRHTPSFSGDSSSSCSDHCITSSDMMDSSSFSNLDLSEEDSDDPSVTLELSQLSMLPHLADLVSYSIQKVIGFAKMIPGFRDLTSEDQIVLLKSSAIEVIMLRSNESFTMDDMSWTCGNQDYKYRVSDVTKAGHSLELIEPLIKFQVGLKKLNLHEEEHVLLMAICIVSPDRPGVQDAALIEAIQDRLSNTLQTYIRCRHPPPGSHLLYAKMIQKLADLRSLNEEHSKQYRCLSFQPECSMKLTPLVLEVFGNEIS

In this assay the target is Vitamin D3 receptor (Homo sapiens) (UniProt P11473). Put plainly: qHTS assay to identify small molecule antagonists of the vitamin D receptor (VDR) signaling pathway (AID 743223). The note with it: VDR-UAS-bla HEK293T, beta-lactamase FRET ratio, 16 h; series mostly up to 61 µM; activity change, negative = inhibition: at the top concentration. From the text:
U.S. Tox21 Program National Center for Advancing Translational Sciences [NCATS] NIH Chemical Genomics Center [NCGC] U.S. Environmental Protection Agency [EPA] National Institutes of Environmental Health Sciences [NIEHS] National Toxicology Program [NTP] U.S. Food and Drug Administration [FDA] Tox21 Assay Overview: The vitamin D receptor (VDR), a member of nuclear hormone receptor superfamily, plays a critical role in calcium homeostasis and bone metabolism. It is also involved in cell differentiation and growth, and thrombogenicity.
Tox21 Assay Protocol Summary: VDR-bla cells were dispensed at 2,000 cells/5 uL of assay medium per well into black wall/clear-bottom 1536-well plates using a Multidrop Combi (Thermo Fisher Scientific, Waltham, MA) dispenser. After the assay plates were incubated at a 37C and 5% CO2 for 4 h, 23 nL of compounds dissolved in DMSO, positive controls or DMSO only was transferred to the assay plate by a Pintool station (Kalypsys, San Diego, CA), followed by addition of 1 uL of 1alpha, 25-Dihydroxy Vitamin D3 (3 nM, final concentration in the wells) using a Bioraptr Flying Reagent Dispenser (FRD) workstation (Beckman Coulter, Indianapolis, IN). The plates were incubated at 37C and 5% CO2 for 16 h, and then 1 uL of LiveBLAzerTM B/G FRET substrate was added using a Bioraptr FRD. The plates were incubated at room temperature for 2 h and fluorescence intensity was measured by an Envision plate reader (PerkinElmer, Shelton, CT).
`CN(C)c1cccc(O)c1`: the Potency entry was “inactive”.

Take `CCCCCCCCC`: the “activity change, negative = inhibition” value is -2.62% [at 78.8 µM] (inactive).

For `CCCCOCCOCCOC(=O)CCCCC(=O)OCCOCCOCCCC`, the “activity change, negative = inhibition” value was 0.661% (inactive). In the case of `C[C@@H]1O[C@@H](OC[C@H]2O[C@@H](Oc3c(-c4ccc(O)c(O)c4)oc4cc(O)cc(O)c4c3=O)[C@H](O)[C@@H](O)[C@@H]2O)[C@H](O)[C@H](O)[C@H]1O`, the Potency entry is “inactive”. With `NCc1cccc(CN)c1`, the Potency entry was “inactive”. Consider `c1ccc2[nH]cnc2c1`, for which the “activity change, negative = inhibition” value was 6.92% (inactive). Consider `CC1(C)O[C@@H]2C[C@H]3[C@@H]4C[C@H](F)C5=CC(=O)CC[C@]5(C)[C@H]4[C@@H](O)C[C@]3(C)[C@]2(C(=O)CO)O1`, for which the Potency entry is “inactive”. With `OC[C@@H](O)[C@H](O)[C@H](O)[C@@H](O)CO`, the “activity change, negative = inhibition” value was 0.0069% (inactive).

With `CS(=O)(=O)Nc1ccc([N+](=O)[O-])cc1Oc1ccccc1`, the Potency entry is “inactive”.

For `Nc1c(S(=O)(=O)O)cc(Br)c2c1C(=O)c1ccccc1C2=O`, the Potency result is “inactive”.

As to `CC(C)(N=C=O)c1cccc(C(C)(C)N=C=O)c1`, the “activity change, negative = inhibition” value was -4.92% (inactive). Still for that read-out and setting: the same measure for `Cn1c([N+](=O)[O-])cnc1COC(N)=O`: 0.598% (inactive). `CC[Si](OC(C)=O)(OC(C)=O)OC(C)=O`: the Potency entry was “inactive”. For the molecule `CC1=C(/C=C/C(C)=C/C=C/C(C)=C/CO)C(C)(C)CCC1`, the “activity change, negative = inhibition” value was -18.4% [at 78.8 µM] (inactive). Regarding `Cc1ccc(C(=O)O)o1`, the “activity change, negative = inhibition” value is 7.23% (inactive). Consider `Clc1ccc(Cl)c(Cl)c1Cl`, for which the “activity change, negative = inhibition” value is -2.2% (inactive). Regarding `O=[N+]([O-])c1cc(N(CCO)CCO)ccc1NCCO`, the Potency entry was “inactive”.

Turning to `CCCCNC(N)=O`, the Potency result is “inactive”.

Turning to `O=S(=O)(O)c1cc(S(=O)(=O)O)c2c(N=Nc3ccccc3)c(O)ccc2c1`, the Potency entry was “inactive”. As for `CC(=O)CCc1ccccc1`, the Potency result is “inactive”.

On to `OCC1CCCO1` (stereo not given), for which the Potency result was “inactive”. Consider `CNC[C@H](O)[C@@H](O)[C@H](O)[C@H](O)CO`, for which the “activity change, negative = inhibition” value is -3.03% (inactive). As to `COCC(=O)O`, the “activity change, negative = inhibition” value is -1.69% [at 78.8 µM] (inactive). For `c1ccc2ccccc2c1`, the Potency result is “inactive”. Consider `CC(C)NCC(O)COc1cccc2ccccc12` (stereo not given), for which the “activity change, negative = inhibition” value was 4.03% [at 78.8 µM] (inactive). Take `CCCCC(CC)COC(C)=O` (stereo not given): the Potency result was “inactive”. Still for that read-out and setting: the same measure for `CCC(=O)O`: “inactive”; for `O=C(c1cc(O)c(O)c(O)c1)c1ccc(O)c(O)c1O`: “inactive”; for `CCCCCCCCCC(=O)O`: “inactive”. Regarding `COC(=O)c1ccc(C(=O)OC)cc1`, the Potency result was “inactive”.

On to `CC1(C)CC(N=C=O)CC(C)(CN=C=O)C1` (stereo not given), for which the Potency result is “inactive”. As for `CS(=O)(=O)c1ccc([C@@H](O)[C@@H](CO)NC(=O)C(Cl)Cl)cc1`, the “activity change, negative = inhibition” value was -0.64% (inactive). Turning to `CCc1ccc(O)cc1`, the Potency result is “inactive”.

For the molecule `S=c1nc[nH]c2nc[nH]c12`, the Potency entry was “inactive”. For the molecule `CCOC(=O)/C=C\C(=O)OCC`, the “activity change, negative = inhibition” value was -9.06% [at 78.8 µM] (inactive). Take `O=[N+]([O-])c1cccc(Cl)c1`: the “activity change, negative = inhibition” value is -17.7% (inactive). Consider `O=S(=O)(Oc1ccc(Cl)cc1Cl)c1ccccc1`, for which the Potency result was “inactive”. Regarding `COCC(C)O` (stereo not given), the Potency result was “inactive”. `CCCCC(CC)C(=O)OCCOCCOCCOC(=O)C(CC)CCCC` (stereo not given): the “activity change, negative = inhibition” value is 5.63% [at 78.8 µM] (inactive). `C[C@@H](O)[C@H]1C(=O)N2C(C(=O)O)=C(S[C@@H]3CN[C@H](C(=O)N(C)C)C3)[C@H](C)[C@H]12`: the “activity change, negative = inhibition” value was 13.9% (inactive).
